Bioassay records: PubChem, The Scripps Research Institute Molecular Screening Center
CHO-K1 Ca antag: counter-screen for M1 antagonists: effect in parental CHO-K1 cells | hit rate 0.6% among 360,000 | ATP-induced calcium, Fluo-8 fluorescence | inhibition, % at 3 µM;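 active = inhibition above a per-plate cutoff, the plate's mean sample inhibition plus 3 SD, cut at about 24% in these data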;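 also: 0% = DMSO plus EC80 ATP and 100% = DMSO alone without ATP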
CHRM1 agonist: agonists of human M1 muscarinic receptor. P11229. CHO-K1 hM1, Fluo-8 calcium fluorescence, agonist mode; 0% DMSO, 100% acetylcholine EC100. activation, % at 3 µM. hit rate 0.33% among 360,000. AID 588814;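 active = activation above the run's mean compound activation plus 3 SD, cut at about 16% in these data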;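 also: peak over basal fluorescence ratio within a 140 s kinetic read after compound addition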
Target sequence (P11229 whole entry, looked up): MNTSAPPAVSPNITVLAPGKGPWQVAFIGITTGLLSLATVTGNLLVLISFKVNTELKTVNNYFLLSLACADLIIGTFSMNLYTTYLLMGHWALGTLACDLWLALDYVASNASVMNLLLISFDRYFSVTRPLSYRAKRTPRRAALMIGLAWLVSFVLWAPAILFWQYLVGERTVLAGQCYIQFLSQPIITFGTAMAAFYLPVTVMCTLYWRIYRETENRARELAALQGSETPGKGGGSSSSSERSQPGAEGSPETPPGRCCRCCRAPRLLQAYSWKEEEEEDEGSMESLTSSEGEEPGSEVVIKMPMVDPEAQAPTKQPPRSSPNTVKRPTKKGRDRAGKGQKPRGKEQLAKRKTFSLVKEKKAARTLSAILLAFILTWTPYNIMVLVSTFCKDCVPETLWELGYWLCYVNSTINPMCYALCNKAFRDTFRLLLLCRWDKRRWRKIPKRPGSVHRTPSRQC
CHRM1 antagonist: blocks human M1 muscarinic receptor. CHO-K1 hM1, Fluo-8 calcium fluorescence, ACh EC80 antagonist. P11229. hit rate 1.3% among 360,000. inhibition, % at 3 µM;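 active = percent inhibition above its own plate's cutoff, namely the mean of that plate's compound wells plus 3 SD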;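 also: peak over basal fluorescence ratio during 140 s after agonist addition; 0% = ACh EC80 plus DMSO and 100% = DMSO alone without agonist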
CHRM1 PAM: human CHRM1 positive allosteric modulation; P11229; CHO-K1 hM1, Fluo-8 calcium fluorescence, ACh EC20; 0% = ACh EC20, 100% = maximal ACh; activation, % at 3 µM; hit rate 0.088% among 360,000; in the data active = activation above about 19%, passing the limit was not always enough
CHO-K1 Ca PAM: counter-screen for M1 PAMs: effect in parental CHO-K1 cells; AID 602247; ATP EC20, Fluo-8 calcium fluorescence; 0% at ATP EC20, 100% at ATP max; activation, % at 3 µM; hit rate 0.02% among 360,000;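 active = activation above the run cutoff, the mean activation of all test compounds plus 3 SD, cut at about 40% in these data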;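 also: peak over basal fluorescence ratio in a 140 s read after ATP addition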
M1 ag parental: nonselective activator or artifact in parental CHO-K1 cells; Fluo-8 calcium fluorescence; scaled to maximal ATP response, vehicle zero; activation, % at 3 µM; hit rate 0.48% among 360,000; in the data active = activation above about 15%;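 also: untransfected CHO-K1 host cells lacking M1 receptor as counterscreen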
* = called active by the depositor. Hits are enriched below; roughly 2.3% of the tested compounds scored in any of these assays.

SMILES	CHO-K1 Ca antag	CHRM1 agonist	CHRM1 antagonist	CHRM1 PAM	CHO-K1 Ca PAM	M1 ag parental
COc1ccc(CN(C)c2ccc(S(=O)(=O)N3CCN(C)CC3)cc2[N+](=O)[O-])cc1OC	31*	3	43*	-15	-11	16*
COc1ccc(Cn2ccnc2)cc1Br	-11	-3	-5	-1	14	2
Nc1c(C(=O)C2CC2)sc2nc(-c3cccs3)cc(C(F)(F)F)c12	10	19*	37	-9	12	8
CCOC1=C2CN(S(=O)(=O)c3ccccc3)[C@H](c3ccccc3)C[C@H]2n2c(=O)n(-c3ccccc3)c(=O)n2C1	16	0	6	3	6	3
CCn1c(CC(=O)Nc2ccc(OC)cc2)nnc1SCC(=O)N1CCOCC1	3	2	-3	5	4	0
COc1ccc(CCNc2nc(-c3cccnc3)nc3ccccc23)cc1OC	23	-8	25*	-13	-6	7
CC(C)(C)CC(=O)Nc1cc(S(=O)(=O)N2CCOCC2)ccc1N1CCCC1	-21	-3	-25	5	16	0
CCN(CC)CC(O)CN1c2ccccc2Sc2ccccc21 (stereo not given)	-2	-8	51*	-26	-8	4
Cn1c(C(=O)Nc2ccc(Cl)cc2)cc2cc(Cl)ccc21	-11	-8	-4	-6	15	1
C[N+]12CCC(CC1)C(OC(=O)C(O)(c1ccccc1)c1ccccc1)C2 (stereo not given)	-9	-7	98*	-26	29	2
CCOC(=O)C1CCN(S(=O)(=O)c2cn(C)c(=O)n(C)c2=O)CC1	-8	-10	32*	-22	21	1
COc1ccc(C(=O)NCC(c2cccs2)N2CCc3ccccc32)c(OC)c1 (stereo not given)	-32	-2	-4	-4	58*	5
Cc1ccc(C(OCC(C)(C)C[N+](C)(C)C)c2ccccc2)cc1 (stereo not given)	19	-13	99*	-34	-15	-1
O=C(COC(=O)c1ccc(Cl)c(S(=O)(=O)N2CCCCC2)c1)NCCc1ccccc1	25*	3	-9	12	-24	0
Cc1ccc(C(=O)NC(=S)N2CCN(c3ccc([N+](=O)[O-])cc3)CC2)cc1	-6	-10	-10	2	13	-1
Cc1ccc(S(=O)(=O)NC(=O)C2(C)CCN2C(=O)Cc2ccc(-c3ccccc3)cc2)cc1 (stereo not given)	-3	-2	-1	-1	18	0
CC1CCC(C(C)C)C(OC(=O)CSc2nccc(=O)[nH]2)C1 (stereo not given)	-1	-7	13	-7	6	0
O=C(Nc1ccc(Cl)cc1C(=O)c1ccccn1)c1ccccc1	0	-4	2	8	14	0
CC(=O)Cc1nsc(NC(=O)c2cn(-c3ccccc3)nc2-c2ccc(Br)cc2)n1	25*	-3	-12	13	-5	0
CCNC(=O)NC1c2ccccc2CSc2ccccc21 (stereo not given)	-7	-7	16	-1	12	0
c1ccc(-c2csc(-n3cnnn3)n2)cc1	30*	-6	16	-11	-7	0
COc1ccc(/C=C/C(=O)N(C)Cc2cccs2)cc1S(=O)(=O)N1CCOCC1	0	-8	6	4	5	16*
O=C(Nc1ccccc1N1CCOCC1)c1ccccc1NS(=O)(=O)c1ccc(F)cc1	3	0	8	-5	11	2
CC1CCN(C(=O)Cn2c3ccc(F)cc3c3nc4n(c(=O)c32)CCCS4)CC1	-8	-3	-3	4	17	1
Cc1cc(OCC(=O)Nc2ccncc2)cc(C)c1Cl	16	2	30*	-13	-8	10
Oc1ccc(Br)cc1C=Nc1ccc2c3c(cccc13)CC2	32*	11	13	-2	3	22*
CCOc1ccc(S(=O)(=O)Nc2cnc3ccccc3c2)cc1	25*	3	15	0	1	14
